9 molecules from PubChem BioAssay can be followed below.

For part of these data: Potency and affinity values are given separately. Calls of active or inactive are those of the source.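 Rule for the calls, unless noted: active = compound raising the membrane signal above positive-control mean plus 3 SD in both repeats, and a primary screen hit; inactive = the rest.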

Test [1] deals with TRPC4 beta (transient receptor potential cation channel C4), mouse. The test can be described thus: TRPC4 cation channel opening, retest – cell-based, Fluo4 calcium, HEK293 TRPC4beta/mu-opioid, duplicates, 10 µM, confirmation (AID 2426;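 active = fluorescence ratio normalized to control raised more than 50% in primary screen plus both repeat runs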). As to conditions: Fluo4 calcium fluorescence, at 10 µM; hits give high values.
Test [2] concerns transient receptor potential cation channel C4 beta (TRPC4), mouse. The test can be described thus: TRPC4 cation channel opening, second retest – cell-based, second round, Fluo4, HEK293 TRPC4beta/mu-opioid, 1 µM, confirmation (AID 2461;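 active = primary screen active and over 50% activation in each of two duplicate runs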). As to conditions: Fluo4 calcium fluorescence, at 1 µM; hits give high values.
Test [3] deals with TRPC4 (transient receptor potential cation channel C4 beta), mouse. Nature of the test: potentiation of DAMGO EC20 TRPC4 response – cell-based, second round, Fluo-4, HEK293 TRPC4beta/mu-opioid, 1 µM, confirmation (AID 2554;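 active = primary screen hit whose fluorescence ratio, in both repeats, exceeds the weak agonist control mean by 3 SD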). The following applies: DAMGO EC20, Fluo-4 calcium flux, at 1 µM; hits give high values.
The subject of test [4] is TRPC4 beta (transient receptor potential cation channel C4), mouse. Nature of the test: potentiation of DAMGO EC20 TRPC4 response – cell-based, Fluo-4, HEK293 TRPC4beta/mu-opioid, confirmation (AID 2555;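 active = primary screen hit whose calcium fluorescence ratio, in both repeats, exceeds the weak agonist control mean by 3 SD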). The following applies: DAMGO EC20, Fluo-4 calcium flux, at 10 µM; hits give high values. (Calcium assays in cells follow changes in intracellular calcium, usually with a dye or a luminescent sensor.)

For test [5], the target named is Short transient receptor potential channel 4 (Mus musculus) (UniProt Q9QUQ5). The test can be described thus: blockers of DAMGO-evoked TRPC4 calcium flux – cell-based, Fluo4, HEK293 TRPC4beta/mu-opioid, confirmation (AID 2636;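 active = calcium signal cut by more than 3 SD below the full-agonist control yet still positive, in both repeats and the earlier primary screen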). The following applies: at 10 µM; hits give high values.
Chain of Short transient receptor potential channel 4 (Mus musculus) (Q9QUQ5 whole entry, looked up): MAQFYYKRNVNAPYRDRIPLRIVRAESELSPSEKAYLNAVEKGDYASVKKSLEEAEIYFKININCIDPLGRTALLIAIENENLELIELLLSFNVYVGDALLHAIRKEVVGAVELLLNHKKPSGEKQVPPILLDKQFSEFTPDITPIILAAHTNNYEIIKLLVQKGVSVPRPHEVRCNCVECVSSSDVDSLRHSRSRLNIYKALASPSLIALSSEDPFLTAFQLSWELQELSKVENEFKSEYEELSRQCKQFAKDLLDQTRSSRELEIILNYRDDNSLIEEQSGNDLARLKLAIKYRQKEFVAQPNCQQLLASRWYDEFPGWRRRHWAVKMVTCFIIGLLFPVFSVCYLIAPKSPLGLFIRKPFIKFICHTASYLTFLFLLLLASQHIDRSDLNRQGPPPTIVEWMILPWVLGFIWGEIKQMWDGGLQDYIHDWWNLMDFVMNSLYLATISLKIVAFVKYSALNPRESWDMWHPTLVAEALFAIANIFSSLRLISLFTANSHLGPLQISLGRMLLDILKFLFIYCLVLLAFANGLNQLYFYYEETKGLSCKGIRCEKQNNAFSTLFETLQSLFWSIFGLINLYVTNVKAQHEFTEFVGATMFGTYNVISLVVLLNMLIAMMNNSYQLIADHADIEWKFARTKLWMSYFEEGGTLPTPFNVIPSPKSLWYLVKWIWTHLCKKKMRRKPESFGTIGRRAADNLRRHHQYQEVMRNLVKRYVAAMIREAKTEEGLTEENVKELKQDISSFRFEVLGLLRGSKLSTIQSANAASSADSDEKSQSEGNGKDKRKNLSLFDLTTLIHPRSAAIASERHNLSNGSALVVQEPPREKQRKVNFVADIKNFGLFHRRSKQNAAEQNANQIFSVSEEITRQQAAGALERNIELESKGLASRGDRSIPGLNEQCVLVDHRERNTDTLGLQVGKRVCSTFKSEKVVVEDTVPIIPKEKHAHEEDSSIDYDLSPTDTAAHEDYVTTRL
Test [6] shares this target. The test can be described thus: blockers of DAMGO-evoked TRPC4 calcium flux – cell-based, second round, Fluo4, HEK293 TRPC4beta/mu-opioid, 1 µM, confirmation (AID 2637;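 active = calcium signal ratio cut to more than 3 SD under the fully stimulated control mean yet still positive, in both repeats and the primary screen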). As to conditions: at 1 µM; hits give high values.
The target is the same in test [7]. Nature of the test: calcium entry via TRPC4 opening agents – cell-based, HEK293 TRPC4/mu-opioid, Fluo-4 calcium, dose response (AID 434937;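 active = primary screen activator hit with a dose response curve and TRPC4 channel activation at any tested dose; inactive = no activation, no dose response, or not a primary hit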).
Test [8] has the same target. The test can be described thus: potentiation of DAMGO-evoked TRPC4 calcium signal – cell-based, HEK293 TRPC4/mu-opioid, Fluo-4 calcium, EC20 DAMGO, dose response (AID 434941;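 active = earlier screen potentiator hit that boosts the TRPC4 ion channel at some dose, with a dose response; inactive = no potentiation, no dose response, or not a prior hit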;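 note: calcium entry triggered by an EC20 dose of DAMGO at the co-expressed mu-opioid receptor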).
Test [9] has the same target. Nature of the test: block of DAMGO-driven TRPC4 calcium entry – cell-based, HEK293 TRPC4/mu-opioid, Fluo-4 calcium, dose response (AID 434942;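 active = primary screen inhibitor hit that blocks the TRPC4 channel at some tested dose, yielding a dose curve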).
Test [10] addresses Short transient receptor potential channel 6 (Mus musculus) (UniProt Q61143). The test can be described thus: TRPC6 blockade by TRPC4 inhibitor hits – cell-based, HEK293, membrane potential dye, duplicate, selectivity assay for TRPC4 inhibitor project, confirmation (AID 434948;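 active = active in primary screen and both duplicates, each dropping signal beyond three positive-control SD with fluorescence still positive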). The following applies: HEK293 TRPC6, membrane potential dye fluorescence, at 10 µM, stimulated with maximal-effect acetylcholine; hits give high values.

For test [11] the target is unchanged. The test can be described thus: TRPC6 opening by TRPC4 activator hits – cell-based, HEK293, membrane potential dye, duplicate, selectivity assay for TRPC4 activator project, confirmation (AID 434950;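 active = membrane potential signal rise above negative control mean plus 3 SD in both duplicates, also active in the earlier TRPC4 screen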;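 for activation: 0% = buffer only wells and 100% = acetylcholine maximal-effect wells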). The following applies: HEK293 TRPC6, membrane potential fluorescence, at 10 µM; activation: hits give high values; outcome: activation.
Test [12] shares this target. The test can be described thus: positive modulators of mouse TRPC6 channel – HEK293 cells, membrane potential dye, duplicate, selectivity assay for TRPC4 potentiator project, confirmation (AID 434952). The following applies: HEK293 TRPC6, membrane potential dye fluorescence, at 10 µM, maximal acetylcholine added after compound; hits give high values.
Test [13] has as its target Short transient receptor potential channel 4 (Mus musculus) (UniProt Q9QUQ5). Nature of the test: calcium flux activators in TRPC4/5HT1a cells, counter-screen for TRPC4 activator project, cell-based, second counter screen, HEK293 TRPC4/5HT1a, Fluo-4 (AID 434977;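 active = calcium signal rise above buffer-control mean plus 5 SD in both duplicates, and also a hit in the primary screen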). The following applies: Fluo-4 calcium flux, at 10 µM; hits give high values.
Test [14] is described as follows: serotonin-gated TRPC4 signal block – cell-based, second counter screen, HEK293 TRPC4/5HT1a, Fluo-4, counter-screen for TRPC4 inhibitor project, confirmation (AID 434978;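 active = primary screen active whose calcium signal fell more than 3 SD beyond the full-serotonin control mean in both duplicate plates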;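 for outcome: serotonin given first at submaximal then at maximal dose after compound preincubation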). As to conditions: Fluo-4 calcium flux, at 10 µM, serotonin added to trigger calcium flux; hits give high values. (A counterscreen serves to expose hits that act by an unwanted route or on another target.)

The subject of test [15] is TRPC4 (mouse), co-expressed with 5HT1a in HEK293. Nature of the test: enhancement of serotonin-evoked TRPC4 response – cell-based, second counter screen, HEK293 TRPC4/5HT1a, Fluo-4, counter-screen for TRPC4 potentiator project, confirmation (AID 434979;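 active = signal rise over 3 SD above mean of control wells given weak agonist, in both repeats and first screen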). The following applies: Fluo-4 calcium flux, at 10 µM, serotonin added at its EC20 dose; hits give high values.
Test [16] can be described thus: nonspecific calcium rise without TRPC4 – cell-based, HEK293 mu-opioid receptor line, counter-screen for TRPC4 activator project, confirmation (AID 449723;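 active = hit in primary screen, with calcium signal over 5 SD above buffer well mean in both duplicates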;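 note: counter screen cells carry the mu-opioid receptor alone and lack TRPC4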). The following applies: HEK293 mu-opioid cells, Fluo-4 calcium fluorescence, at 10 µM; hits give high values.
Test [17] can be described thus: nonspecific potentiation of DAMGO calcium response – cell-based, HEK293 mu-opioid receptor line, counter-screen for TRPC4 allosteric potentiator project, confirmation (AID 449724;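 active = calcium signal rise more than 3 SD above the low-dose agonist control mean, in both duplicate plates and the primary screen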;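 note: HEK293 cells carrying mu-opioid receptor only with no TRPC4 channel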). As to conditions: HEK293 mu-opioid receptor cells, Fluo-4 calcium flux, at 10 µM, compound added before EC20 DAMGO stimulus; hits give high values.

Chain of Short transient receptor potential channel 6 (Mus musculus) (Q61143 whole entry, looked up): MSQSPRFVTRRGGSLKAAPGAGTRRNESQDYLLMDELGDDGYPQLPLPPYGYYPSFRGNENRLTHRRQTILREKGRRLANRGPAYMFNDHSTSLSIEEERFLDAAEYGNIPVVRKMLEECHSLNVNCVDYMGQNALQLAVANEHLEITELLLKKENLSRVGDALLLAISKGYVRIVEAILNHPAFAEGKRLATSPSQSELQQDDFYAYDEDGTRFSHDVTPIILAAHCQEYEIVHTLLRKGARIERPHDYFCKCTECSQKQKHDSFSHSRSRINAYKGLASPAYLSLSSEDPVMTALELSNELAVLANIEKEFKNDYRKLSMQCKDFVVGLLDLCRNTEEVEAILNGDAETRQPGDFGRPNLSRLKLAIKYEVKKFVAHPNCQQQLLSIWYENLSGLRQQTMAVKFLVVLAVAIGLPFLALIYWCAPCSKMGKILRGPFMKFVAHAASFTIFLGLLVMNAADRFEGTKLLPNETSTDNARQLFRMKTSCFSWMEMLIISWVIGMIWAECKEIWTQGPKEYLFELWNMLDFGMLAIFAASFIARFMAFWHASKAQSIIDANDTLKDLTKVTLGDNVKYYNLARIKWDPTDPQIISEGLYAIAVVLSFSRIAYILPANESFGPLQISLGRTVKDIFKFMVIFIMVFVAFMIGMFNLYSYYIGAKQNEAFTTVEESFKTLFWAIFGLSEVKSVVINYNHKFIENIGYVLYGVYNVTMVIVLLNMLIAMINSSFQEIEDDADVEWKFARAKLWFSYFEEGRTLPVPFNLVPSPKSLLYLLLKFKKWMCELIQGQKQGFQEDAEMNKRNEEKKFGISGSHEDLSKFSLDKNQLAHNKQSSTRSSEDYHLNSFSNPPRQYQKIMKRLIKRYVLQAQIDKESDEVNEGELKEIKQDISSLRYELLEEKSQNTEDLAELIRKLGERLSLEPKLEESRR

As for `CCOC(=O)C1=C(NC(=S)NC(=O)c2ccccc2)c2ccccc2CC1(C)C`, the outcome in test [1], in test [2], in test [3], in [5], in [6] and in test [7] was inactive. Besides, the result in [8], in test [9], in [10], in [11], in [12] and in test [13] was inactive. Besides, the result in test [14], in test [16] and in test [17] was inactive. Moreover, the potentiation in test [4] is 12% (active); in test [15] it was 27.1% (active).

`CC(C)c1nc(N2CCOCC2)c(C#N)c2c1CCCC2`: the result in test [1], in test [2], in [3], in [4], in test [5] and in [6] was inactive. The result in test [7], in test [8], in test [9], in test [10], in test [11] and in [12] was inactive. For the same molecule, the outcome in test [13], in test [14], in [15], in test [16] and in test [17] was inactive.

Take `COc1ccccc1NC(=O)CSc1n[nH]c(-c2ccccn2)n1`: the result in [1], in test [2], in test [3], in test [4], in [5] and in test [6] was inactive. The result in [7], in test [8], in test [9], in test [10], in [11] and in test [12] was inactive. The result in [13], in [14], in test [15], in test [16] and in [17] was inactive.

With `Cc1ccc(Oc2ccccc2NC(=O)CSCC(=O)Nc2cc(C)on2)cc1`, the result in test [1], in test [2], in test [3], in [4], in test [6] and in [7] was inactive. For the same molecule, the result in test [8], in [9], in test [10], in [11], in test [12] and in [13] was inactive. Besides, the result in test [15], in test [16] and in test [17] was inactive. In addition, the inhibition (as a rule, the percentage by which the read-out fell short of the control) in [5] is 62% (active); in [14] it was 35.3% (active).

Turning to `CCOc1ccc(CCNC(=O)c2ccc3c(=O)[nH]c4c(C(=O)NC(C)C)sc(=S)n4c3c2)cc1`, the outcome in test [1], in test [2], in test [5], in test [6], in [7] and in test [8] was inactive. The result in test [9], in [10], in test [11], in test [12], in test [13] and in [14] was inactive. The outcome in [16] and in [17] was inactive. The potentiation was 9% (active) in test [3], 11% (active) in test [4] and 7.91% (active) in test [15].

As to `O=C(C1CCCN(Cc2cccc(Cl)c2)C1)N1CCCCC1` (stereo not drawn), the result in [1], in [2], in [3], in test [4], in test [5] and in test [6] was inactive. Further, the result in test [7], in [8], in test [9], in test [10], in test [11] and in test [12] was inactive. The outcome in test [13], in [14], in test [15], in test [16] and in [17] was inactive.

For the molecule `c1ccc(Nc2ncnc3sc4c(c23)CCC4)cc1`, the result in [1], in test [2], in test [3], in [4], in test [5] and in test [6] was inactive. The outcome in test [7], in [8], in test [9], in [10], in test [12] and in [13] was inactive. Further, the result in test [14], in test [15], in test [16] and in test [17] was inactive. In addition, the activation in [11] is 30% (active).

As to `CCn1cc(CN2CCC(n3nccc3NC(=O)CCOc3ccccc3)CC2)c(C)n1`, the outcome in test [1], in test [2], in test [3], in [4], in [5] and in test [6] was inactive. Moreover, the result in test [7], in test [8], in [9], in test [10], in test [11] and in test [12] was inactive. The result in test [13], in test [14], in [15], in test [16] and in [17] was inactive.

On to `CN(Cc1ccccc1)Cc1nc2c(c(=O)n(C)c(=O)n2C)n1CCCc1ccccc1`, for which the result in [1], in test [2], in [3], in test [4], in [5] and in [6] was inactive. Besides, the result in test [7], in test [8], in test [9], in test [10], in test [11] and in [12] was inactive. The result in test [13], in [14], in test [16] and in test [17] was inactive. Moreover, the potentiation in test [15] is 8.51% (active).
